# Most compounds without a hit are left out; they make up all but 2.4% or so of the library.
# D2 PAM-1 = positive allosteric modulators of human D2 dopamine receptor; potentiation, % (concentration not given with the values); DiscoveRx D2 beta-arrestin cells, luminescence, 90 min; 100% = 57 uM dopamine signal; P14416; 360,000 tested, 0.23% active; AID 624464; in the data active means potentiation above about 50%; inconclusive means mostly about 30% to 49%
# Target sequence (P14416 whole entry, looked up): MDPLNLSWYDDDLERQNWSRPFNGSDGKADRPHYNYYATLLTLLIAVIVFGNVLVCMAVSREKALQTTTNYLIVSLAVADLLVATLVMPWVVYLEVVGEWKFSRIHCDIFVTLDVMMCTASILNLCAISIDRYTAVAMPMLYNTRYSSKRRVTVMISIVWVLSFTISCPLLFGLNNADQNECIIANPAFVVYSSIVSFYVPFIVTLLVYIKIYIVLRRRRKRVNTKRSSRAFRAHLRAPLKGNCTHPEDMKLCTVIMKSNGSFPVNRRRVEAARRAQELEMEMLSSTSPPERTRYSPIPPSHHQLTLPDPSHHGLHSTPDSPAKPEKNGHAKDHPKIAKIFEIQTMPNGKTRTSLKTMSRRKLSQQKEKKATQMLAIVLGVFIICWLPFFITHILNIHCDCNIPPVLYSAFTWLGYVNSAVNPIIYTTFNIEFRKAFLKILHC
#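 PathHunter D2 cells, attached overnight at 37 deg C, received compound in DMSO plus dopamine at EC20 (50 nM final) for 90 min at 37 deg C. Beta-arrestin recruitment was read as luminescence after 1 h with detection reagent at ambient temperature.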
# D2 antagonist = D2 dopamine receptor (human) antagonism; P14416; HEK293 TREx D2 cells, calcium flux, dopamine EC80; inhibition, % at 10 µM; 340,000 tested, 2% active; AID 485344; in the data active means inhibition above about 30%; inactive means below that, where a call was filed; further: 0% is about no effect
#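 Antagonism is scored as inhibition of an EC80 dopamine-evoked calcium signal in a force-coupled, tetracycline-inducible HEK293 T-REx D2 line, with compound present 180 s before agonist.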
# D2 PAM-2 = positively modulates the human D2 dopamine receptor allosterically; P14416; HEK293 T-REx D2, calcium flux, EC20 dopamine potentiation; potentiation, % at 10 µM; 340,000 tested, 0.34% active;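 active means potentiation over 3 SD above the plate norm, cut at about 30% in these data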; further: 0% is about no effect
#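 Primary screen. Calcium kinetics in induced HEK293 T-REx D2 cells: compound pre-addition 180 s, EC20 dopamine, 180 s more.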
# D2 ag-1 = agonists of human D2 dopamine receptor; P14416; 340,000 tested, 0.53% active; HEK293 T-REx D2 cells, calcium flux agonist mode; activation, % at 2 µM; AID 485358;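 active means activation over 3 SD above normal in the single-dose calcium agonist read, cut at about 30% in these data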; further: 0% is about no effect
#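 HEK293 Trex D2 cells, tetracycline-induced, o/n 30 C 5% CO2; no-wash Ca dye, RT 30–90 min; 10-cycle baseline, 23 nl cpd added, kinetic Ca read 180 s; agonist hits = positive Ca response.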
# D2 ag-2 = human D2 receptor agonism in beta-arrestin assay; AID 624465; DiscoveRx PathHunter D2 beta-arrestin, luminescence, 90 min; 100% = 57 uM dopamine signal; activation, % (no concentration beside the values); 360,000 tested, 0.084% active; P14416; in the data active means activation above about 40%; inconclusive means between about 15% and that limit
#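 DiscoveRx PathHunter D2 beta-arrestin cells (2,100/well) attached overnight, then compound-stimulated 90 min at 37 C in HBSS/10 mM HEPES/0.1% Tween-20 buffer; beta-galactosidase complementation read by luminescence after 1 h at ambient temperature. Dopamine 57 uM final (EC100) as control.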
# Numbers without * were called inactive; ? = inconclusive; . = not tested or not shown.
SMILES,D2 PAM-1,D2 antagonist,D2 PAM-2,D2 ag-1,D2 ag-2
O=C(NCc1ccccc1)c1ccc(C(=O)NCc2ccccc2)cc1,3,.,.,.,4
O=C(Nc1cccc(Cl)c1)c1cc(S(=O)(=O)N2CCOCC2)cs1,-20,35*,-14,0,1
Oc1cc2c(cc1CN1CCc3ccccc3C1)OCO2,-21,33*,-17,0,0
Cc1ccc(C(=O)C2CCN(CC(=O)N3CCN(c4ccc(F)cc4)CC3)CC2)cc1,-13,51*,-14,0,1
C=CCN1C(c2ccc(Br)cc2)=CS/C1=C(\C#N)c1nnc(N2CCOCC2)n1-c1ccccc1,-9,.,.,.,1
CC1CCN(CCOCCOc2ccc(Br)cc2Cl)CC1,-38,.,.,.,-3
CCN(CC)CCCNC(=O)C(C)n1nc(C)n2c(cc3occc32)c1=O (configuration not stated),.,.,-21,0,.
O=C(c1cc2c(s1)-c1ccccc1OC2)N1CCc2ccccc2C1,-1,33*,-13,4,-3
CC(=O)c1c(NCc2ccccc2)nc(=O)n(-c2ccccc2)c1C,-12,40*,-7,1,-7
CCN(CC)c1ccc(/C=C2/C(=O)c3ccc(C(=O)O)cc3C2=O)cc1,-32,28,-2,84*,-3
N#Cc1cccc(NC(=O)C2CCN(c3ncccn3)CC2)c1,.,.,1,.,.
Cc1c(C(=O)NCCN(C)C)oc2ccc(S(=O)(=O)N3CCC4(CC3)OCCO4)cc12,-2,33*,.,1,0
CCOc1ccccc1C(=O)N(CCC(=O)OC)c1ccccn1,-16,5,-10,0,0
O=C(Nc1ccccc1)C(=O)Nc1ccc2c(c1)N(C(=O)C1CC1)CCC2,-27,35*,1,0,3
CCOC(=O)C1=C(CNCc2ccccc2)NC(=O)NC1c1ccc(C)cc1 (configuration not stated),.,.,2,0,.
CC(C)OC(=O)C1C(=O)CC(C)(O)C(C(=O)OC(C)C)C1c1cccc(O)c1 (configuration not stated),-3,32*,-7,2,-3
CCC(=O)N1c2ccc(S(=O)(=O)NCc3cccc(OC)c3)cc2CC1C (configuration not stated),.,.,23,0,.
CC(C)(C)c1ccc(C(=O)Nc2c3c(nn2C(C)(C)C)CS(=O)(=O)C3)cc1,-4,-3,-9,1,-3
CCCCN(C)C(=O)c1ccc(S(=O)(=O)N2CCOCC2)cc1,0,33*,3,0,-2
COC(=O)C(Cc1ccccc1)NC(=O)CCNC(=O)c1ccc(Br)cc1 (configuration not stated),-5,.,40*,.,-1
CCOc1ccc(NC(=O)C2CCN(S(=O)(=O)c3cccs3)CC2)cc1,11,-1,32*,-2,5
CCOc1ccc(N(CC(=O)NCCOc2ccc(C)cc2)S(=O)(=O)c2ccccc2)cc1,-10,-9,0,1,-4
COc1cc(/C=C(/C#N)c2nc3ccccc3[nH]2)ccc1OCC(=O)Nc1ccccc1C(C)C,0,32*,-6,2,1
CCCNC(=O)Cn1c(=O)/c(=C\c2ccc(-c3ccc([N+](=O)[O-])cc3)o2)s/c1=C\C(=O)C(C)(C)C,7,54*,-14,93*,-2
Cc1ccc(NC(=O)CN2CCN(c3ccccc3F)CC2)cc1F,.,.,-28,-3,.
SMILES,D2 PAM-1,D2 antagonist,D2 PAM-2,D2 ag-1,D2 ag-2
O=C1NCCCc2c1oc1ccc(O)cc21,-15,-17,-7,1,-4
COCCN1C(=O)/C(=C/c2ccc(N3CCCC3)cc2)SC1=S,-9,9,5,41*,-5
CN(C(=O)c1cccc(NC(=O)Cc2ccc(NC(=O)C3CCCN(S(=O)(=O)c4cccc([N+](=O)[O-])c4)C3)cc2)c1)C1CCC1 (configuration not stated),16,.,.,.,6
CC1(C(=O)NS(=O)(=O)c2cccc(C#N)c2)CCN1C(=O)c1ccccc1 (configuration not stated),-11,.,.,.,-4
Cc1ccc(N2CCN(CC(O)COc3cccc4ccccc34)CC2)cc1 (configuration not stated),-50,-29,-18,-2,9
O=S(=O)(c1cccc(NC(=S)Nc2ccc(Br)cc2Cl)c1)N1CCOCC1,-22,38*,9,0,-8
O=C(CCc1nc(-c2ccccc2)no1)Nc1cccnc1,-4,58*,-8,0,-1
CN(Cc1ccccc1)C(=O)c1ccccc1NC(=O)c1ccco1,8,31*,-9,0,1
O=C(O)CCn1c(SCCOc2ccccc2F)nc2ccccc21,-51,28,-7,0,-4
Cc1ccc(C(=O)c2cn(Cc3ccccc3)c3nc(C)ccc3c2=O)cc1,.,.,4,0,.
O=C1CCN2C=Nc3cccc4ccc1c2c34,21,11,-6,47*,7
Cc1noc(C(=O)Nc2ccc3c(c2)OCO3)c1Cl,-5,54*,-16,0,-1
Clc1cccc(Nc2ncnc3ccc(Br)cc23)c1,-14,-7,7,0,1
COc1cccc(CNC(=O)CCCCCn2c(=O)[nH]c3cc(OC)c(OC)cc3c2=O)c1,.,.,9,0,.
O=C1c2oc3ccccc3c(=O)c2C(c2cccnc2)N1CCCN1CCOCC1 (configuration not stated),-12,35*,2,0,-3
O=C(C#Cc1ccccc1)Nc1ccc(F)cc1,-24,47*,-19,0,0
CCOc1ccc(C(=O)NCC(c2ccc(Cl)cc2)N2CCCCC2)cc1 (configuration not stated),.,.,-23,-2,.
C=CCN1C(c2ccc(OCC)cc2)=CS/C1=C(\C#N)c1nnc2n1CCCCC2,9,11,45*,0,5
O=S(=O)(c1cccs1)N1CCN(CC(O)COC2CCCc3ccccc32)CC1 (configuration not stated),5,8,3,0,0
O=C(CSc1cccc(C(F)(F)F)c1)NC(=O)c1ccccc1,-13,0,-7,-2,-2
CCOc1ccc(-n2c(SCC(=O)NC)nnc2-c2ccco2)cc1,-2,36*,7,0,2
